The source made the active and inactive calls.

The first assay in a line: FRG1 expression reporter modulators in myotubes – cell-based, C2C12 myotubes, firefly/Renilla luciferase, luminescence, FRG1 inhibition for FSHD, primary screen (AID 1084). The settings on record: FRG1 promoter luciferase, higher = more signal, called active from +8 up or from −8 down.
With `COc1cc2c(cc1OC)CN(C(=O)[C@H]1[C@@H]3C(=O)O[C@@H](c4ccccc4)[C@@H](c4ccccc4)N3[C@@H](c3ccc(O)cc3)[C@]13C(=O)Nc1ccc(C#CC4(O)CCCCCC4)cc13)CC2`, the z-score is -0.21 (inactive).
As for `CN(C)C(=O)[C@@]1(Cc2ccccc2N=[N+]=[N-])N=C(c2ccc(OCCCO)cc2)O[C@H]1c1ccccc1CN=[N+]=[N-]`, the z-score is -2.27 (inactive).
On to `CO[C@H]1COC(=O)[C@@H](C)COC(=O)[C@H](Cc2ccccc2)NC(=O)CC=C[C@H]1C`, for which the z-score was -0.117 (inactive).
The same measure, in the same setting: for `CC(=O)NCCCC[C@@H]1NC(=O)[C@H]2C[C@@H](C(=O)NCCCCCCN(C)C)[C@@H](c3cccc(OCCO)c3)N2C1=O` the value was 2.92 (inactive); for `C=CCC(OC(C)=O)[C@@H]1[C@@H](N(Cc2ccc(-c3ccccc3)cc2)C(=O)c2ccc(-c3ccccc3)cc2)c2cc(OCCCO)ccc2N1C(=O)Cc1ccc(OC)cc1` (stereo partly specified), 0.826 (inactive); for `COCCCNC(=O)[C@@H]1c2ccccc2C(=O)N(CC23CC4CC(CC(C4)C2)C3)[C@H]1c1ccc(CO)cc1`, -2.03 (inactive).
On the same count and under the same terms, as for `C=CCN1C(=O)[C@]2(O[C@H](CCn3cc(CCO)nn3)[C@@H]([Si](C)(C)c3ccc(OC)cc3)[C@@H]2C)c2cc(NC(=O)c3ccc(OC)cc3)ccc21`, the figure is -2.48 (inactive); as for `C=C(CCCC)/C(=C/C[C@@H](OC(=O)c1ccncc1)c1ccc(CO)o1)c1cnc2ccccc2c1`, -0.452 (inactive).
As to `COC(=O)Cn1c(C(=O)N2CCCC2)cc2c1C[C@H]1CN(C(=O)c3ccccc3)[C@@](Cc3ccc(OC)cc3)(C(=O)OC)[C@@H]21`, the z-score is 0.0502 (inactive).
Still for that read-out and setting: for `C=C(CCCC)C(=O)CC[C@@H](OC(C)=O)c1ccccc1OCCO` the value was -2.26 (inactive); for `CCOC(=O)C[C@H]1[C@H](OC(=O)c2cc3ccccc3oc2=O)[C@@H](NC(=O)C2CCCCC2)c2cc(OCCCO)ccc2N1C(=O)c1ccc2ccccc2n1`, -0.541 (inactive).
On to `COC(=O)C(CC#Cc1ccc2c(c1)[C@]1(C(=O)N2)[C@H](C(=O)N2CCCCCCC2)[C@H]2C(=O)O[C@H](c3ccccc3)[C@H](c3ccccc3)N2[C@@H]1c1ccc(O)cc1)C(=O)OC`, for which the z-score is 1.65 (inactive).
Regarding `C=C[C@H](OC)[C@@H](OC(=O)Nc1ccc(SC)cc1)c1ccc(O)c(F)c1`, the z-score is 4.46 (inactive).
As to `O=C1O[C@@H](c2ccccc2)[C@@H](c2ccccc2)N2[C@@H](c3ccc(OCCO)cc3)[C@]3(C(=O)Nc4ccc(C#CCCO)cc43)[C@@H](C(=O)N3CCN(c4ncccn4)CC3)[C@H]12`, the z-score was 0.126 (inactive).
As for `C=CCC(OC(C)=O)[C@@H]1[C@@H](N(Cc2cccc3ccccc23)C(=O)Cc2ccc(F)cc2)c2cc(OCCCO)ccc2N1C(=O)Cc1ccc2ccccc2c1` (stereo partly specified), the z-score was -1.32 (inactive).
`O=C1O[C@@H](c2ccccc2)[C@@H](c2ccccc2)N2[C@@H](c3ccc(O)cc3)[C@]3(C(=O)Nc4ccc(C#CC5(O)CCCCCC5)cc43)[C@@H](C(=O)Nc3nc4ccccc4s3)[C@H]12`: the z-score was -0.253 (inactive).
The same measure, in the same setting: as for `C#CCCCON=C1C[C@@H](O)[C@@H](O)[C@@H]2[C@@H]3C(=O)N(Cc4ccc5c(c4)OCO5)C(=O)[C@@H]3CC[C@@H]12`, the figure is -0.177 (inactive); as for `O=C1O[C@H](c2ccccc2)[C@H](c2ccccc2)N2[C@H]1[C@@H](C(=O)NC[C@H](O)c1ccccc1)[C@]1(C(=O)Nc3ccc(C#CC4(O)CCCCCC4)cc31)[C@H]2c1ccc(OCCO)cc1`, 1.04 (inactive); as for `CCOC(=O)C1=C[C@@H](c2ccccc2)N(S(=O)(=O)c2ccc(C)cc2)[C@H]1c1ccc(F)cc1`, -2.62 (inactive).
As for `O=[N+]([O-])c1ccc(C[n+]2ccc3ccc(O)cc3c2)o1`, the z-score was 0.468 (inactive).

A short description of a further assay: small molecules captured by biotinylated probe aFST – biochemical, small-molecule microarray, fluorescence 635/667, stem cell growth factor project, primary screen (AID 1086).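 Further: score merges 667 nm fluorescence with signal-to-noise of each printed compound spot.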 The note with it: higher = more signal.
Consider `CCCNC(=O)[C@@]1(Sc2ccc(C)cc2)CC(=O)N(Cc2ccccc2Cl)[C@@H]1c1ccc(CO)cc1`, for which the composite z-score worked out at 0.427.
On the same count and under the same terms, as for `C[C@H]1COC(=O)[C@H](Cc2ccccc2)NC(=O)[C@@H](C)COC(=O)[C@H](Cc2ccccc2)NC1=O`, the figure is 0.0531; as for `CC(C)N1CC=CC23O[C@@H]4/C=C\CCCOC(=O)C4[C@H]2C(=O)N(CCO)[C@@H]3C1=O` (stereo partly specified), -0.219.
`COC(=O)[C@@]1(Cc2ccc(OC)cc2)[C@H]2c3cc(C(=O)N(C)C)n(CCc4ccc(OC)c(Br)c4)c3C[C@H]2CN1C(=O)c1ccccc1` had a composite z-score of 1.95.
The same measure, in the same setting: as for `COCCOC(=O)N1C(=O)[C@@]2(c3cc(C#CCCO)ccc31)[C@H](c1ccc(O)cc1)N1[C@H](c3ccccc3)[C@H](c3ccccc3)OC(=O)[C@H]1[C@@H]2C(=O)Nc1nc2ccccc2s1`, the figure is 0.293; as for `C=CC[C@]1(C(=O)N2CCCCC2)N=C(c2ccc(OCCCO)cc2)O[C@H]1c1ccccc1N=[N+]=[N-]`, 1.87; as for `CCCC=C(CCC)[C@@H](NS(=O)(=O)c1cccc(C(F)(F)F)c1)c1ccc(C(=O)OC)cc1`, 2.13.
`COc1ccc([Si](C)(C)[C@@H]2[C@@H](CC(=O)N(CCO)Cc3ccccc3)O[C@]3(C(=O)N(Cc4cccc(N5CCC5=O)c4)c4ccccc43)[C@H]2C)cc1` came in with a composite z-score of 0.147.
For the molecule `COc1cc([C@@H]2N[C@H](C(=O)O)Cc3c2[nH]c2ccccc32)cc(OC)c1OC`, the composite z-score is -0.134.
The molecule `COCC(=C=CC[C@H](O)c1ccc(OCCO)cc1)C[C@H](O)c1ccccn1` showed a composite z-score of -0.192.
Still for that read-out and setting: for `COCCOC(=O)N1C(=O)[C@@]2(c3cc(C#CC4(O)CCCCCC4)ccc31)[C@H](C(=O)N1CCCCCCC1)[C@H]1C(=O)O[C@H](c3ccccc3)[C@H](c3ccccc3)N1[C@@H]2c1ccc(O)cc1` the value was 2.81.
On the same count and under the same terms, for `C=CCC(OC(C)=O)[C@@H]1[C@@H](N(Cc2cc3ccccc3o2)C(=O)c2ccc(C)cc2)c2cc(OCCCO)ccc2N1C(=O)c1ccc2ccccc2n1` (stereo partly specified) the value was 0.113; for `C=C(COC)C(=O)CC[C@H](OC(=O)c1ccccc1-c1ccccc1C(=O)O)c1cccc(OCCO)c1`, -0.25.
Still for that read-out and setting: for `CC(C)[Si](OCC[C@H]1O[C@]2(C(=O)N(Cc3ccccc3)c3ccccc32)[C@@H](C)[C@@H]1[Si](C)(C)O)(C(C)C)C(C)C` the value was 0.292; for `CO[C@H]1COC(=O)CC=C[C@H](C)[C@@H](OC)COC(=O)CC=C[C@@H]1C`, -0.055.
`COCCOC(=O)N1C(=O)[C@@]2(c3cc(C#CC4=CCCCC4)ccc31)[C@H](C(=O)NC[C@H](O)c1ccccc1)[C@H]1C(=O)O[C@H](c3ccccc3)[C@H](c3ccccc3)N1[C@@H]2c1ccccc1OCCO` returned a composite z-score of 0.881.
Regarding `COc1cc2c(cc1OC)CN(C(=O)[C@H]1[C@@H]3C(=O)O[C@@H](c4ccccc4)[C@@H](c4ccccc4)N3[C@@H](c3ccc(O)cc3)[C@]13C(=O)Nc1ccc(C#CC4(O)CCCCCC4)cc13)CC2`, the composite z-score was 2.53.
The molecule `CN(C)C(=O)[C@@]1(Cc2ccccc2N=[N+]=[N-])N=C(c2ccc(OCCCO)cc2)O[C@H]1c1ccccc1CN=[N+]=[N-]` returned a composite z-score of 0.961.
Regarding `CO[C@H]1COC(=O)[C@@H](C)COC(=O)[C@H](Cc2ccccc2)NC(=O)CC=C[C@H]1C`, the composite z-score was 0.267.
Still for that read-out and setting: as for `CC(=O)NCCCC[C@@H]1NC(=O)[C@H]2C[C@@H](C(=O)NCCCCCCN(C)C)[C@@H](c3cccc(OCCO)c3)N2C1=O`, the figure is 0.861.
With `C=CCC(OC(C)=O)[C@@H]1[C@@H](N(Cc2ccc(-c3ccccc3)cc2)C(=O)c2ccc(-c3ccccc3)cc2)c2cc(OCCCO)ccc2N1C(=O)Cc1ccc(OC)cc1` (stereo partly specified), the composite z-score was found to be 0.391.
Same read-out and setting: for `COCCCNC(=O)[C@@H]1c2ccccc2C(=O)N(CC23CC4CC(CC(C4)C2)C3)[C@H]1c1ccc(CO)cc1` the value was 0.327; for `C=CCN1C(=O)[C@]2(O[C@H](CCn3cc(CCO)nn3)[C@@H]([Si](C)(C)c3ccc(OC)cc3)[C@@H]2C)c2cc(NC(=O)c3ccc(OC)cc3)ccc21`, 0.479; for `C=C(CCCC)/C(=C/C[C@@H](OC(=O)c1ccncc1)c1ccc(CO)o1)c1cnc2ccccc2c1`, 0.972.
`COC(=O)Cn1c(C(=O)N2CCCC2)cc2c1C[C@H]1CN(C(=O)c3ccccc3)[C@@](Cc3ccc(OC)cc3)(C(=O)OC)[C@@H]21` came in with a composite z-score of 1.7.
Still for that read-out and setting: for `C=C(CCCC)C(=O)CC[C@@H](OC(C)=O)c1ccccc1OCCO` the value was -0.488.
The same measure, in the same setting: for `CCOC(=O)C[C@H]1[C@H](OC(=O)c2cc3ccccc3oc2=O)[C@@H](NC(=O)C2CCCCC2)c2cc(OCCCO)ccc2N1C(=O)c1ccc2ccccc2n1` the value was 0.33; for `COC(=O)C(CC#Cc1ccc2c(c1)[C@]1(C(=O)N2)[C@H](C(=O)N2CCCCCCC2)[C@H]2C(=O)O[C@H](c3ccccc3)[C@H](c3ccccc3)N2[C@@H]1c1ccc(O)cc1)C(=O)OC`, -0.137; for `C=C[C@H](OC)[C@@H](OC(=O)Nc1ccc(SC)cc1)c1ccc(O)c(F)c1`, -0.212.
On the same count and under the same terms, for `O=C1O[C@@H](c2ccccc2)[C@@H](c2ccccc2)N2[C@@H](c3ccc(OCCO)cc3)[C@]3(C(=O)Nc4ccc(C#CCCO)cc43)[C@@H](C(=O)N3CCN(c4ncccn4)CC3)[C@H]12` the value was 0.488; for `C=CCC(OC(C)=O)[C@@H]1[C@@H](N(Cc2cccc3ccccc23)C(=O)Cc2ccc(F)cc2)c2cc(OCCCO)ccc2N1C(=O)Cc1ccc2ccccc2c1` (stereo partly specified), -0.299.
As to `O=C1O[C@@H](c2ccccc2)[C@@H](c2ccccc2)N2[C@@H](c3ccc(O)cc3)[C@]3(C(=O)Nc4ccc(C#CC5(O)CCCCCC5)cc43)[C@@H](C(=O)Nc3nc4ccccc4s3)[C@H]12`, the composite z-score worked out at 1.12.
On to `C#CCCCON=C1C[C@@H](O)[C@@H](O)[C@@H]2[C@@H]3C(=O)N(Cc4ccc5c(c4)OCO5)C(=O)[C@@H]3CC[C@@H]12`, for which the composite z-score is 0.351.
Molecule `O=C1O[C@H](c2ccccc2)[C@H](c2ccccc2)N2[C@H]1[C@@H](C(=O)NC[C@H](O)c1ccccc1)[C@]1(C(=O)Nc3ccc(C#CC4(O)CCCCCC4)cc31)[C@H]2c1ccc(OCCO)cc1` came in with a composite z-score of 0.388.
`CCOC(=O)C1=C[C@@H](c2ccccc2)N(S(=O)(=O)c2ccc(C)cc2)[C@H]1c1ccc(F)cc1` gave a composite z-score of 0.541.
In turn, `O=[N+]([O-])c1ccc(C[n+]2ccc3ccc(O)cc3c2)o1` showed a composite z-score of 0.147.
